These results are taken from ChEMBL document CHEMBL2218924, “A broad activity screen in support of a chemogenomic map for kinase signalling research and drug discovery” (Biochem J, 2013).

Molecules are shown by their SMILES.

Assay [1] deals with T1, Aurora kinase C (Homo sapiens) (UniProt Q9UQB9).
T1 sequence (whole entry): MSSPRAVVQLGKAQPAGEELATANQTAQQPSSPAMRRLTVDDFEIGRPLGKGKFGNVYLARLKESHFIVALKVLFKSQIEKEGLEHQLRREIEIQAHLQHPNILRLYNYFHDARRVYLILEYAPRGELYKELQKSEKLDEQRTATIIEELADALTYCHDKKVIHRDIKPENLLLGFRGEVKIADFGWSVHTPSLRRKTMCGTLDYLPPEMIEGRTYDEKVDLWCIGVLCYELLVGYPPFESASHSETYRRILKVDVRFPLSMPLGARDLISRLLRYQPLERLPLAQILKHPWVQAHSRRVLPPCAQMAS
The settings on record: at 1 µM.

The target of assay [2] is T1, Aurora kinase C (Homo sapiens). The settings on record: at 10 µM.
For assay [3], the target named is Tyrosine-protein kinase receptor UFO (Homo sapiens) (UniProt P30530). The following applies: at 1 µM.
The target of assay [4] is Protein-tyrosine kinase 6 (Homo sapiens) (UniProt Q13882). The settings on record: at 1 µM.
For assay [5] the target is unchanged. The settings on record: at 10 µM.
Assay [6] addresses Tyrosine-protein kinase Blk (Homo sapiens) (UniProt P51451). The following applies: at 1 µM.
The target is the same in assay [7]. The settings on record: at 10 µM.
For assay [8], the target named is T2, Serine/threonine-protein kinase BRSK2 (Homo sapiens) (UniProt Q8IWQ3).
T2 sequence (whole entry): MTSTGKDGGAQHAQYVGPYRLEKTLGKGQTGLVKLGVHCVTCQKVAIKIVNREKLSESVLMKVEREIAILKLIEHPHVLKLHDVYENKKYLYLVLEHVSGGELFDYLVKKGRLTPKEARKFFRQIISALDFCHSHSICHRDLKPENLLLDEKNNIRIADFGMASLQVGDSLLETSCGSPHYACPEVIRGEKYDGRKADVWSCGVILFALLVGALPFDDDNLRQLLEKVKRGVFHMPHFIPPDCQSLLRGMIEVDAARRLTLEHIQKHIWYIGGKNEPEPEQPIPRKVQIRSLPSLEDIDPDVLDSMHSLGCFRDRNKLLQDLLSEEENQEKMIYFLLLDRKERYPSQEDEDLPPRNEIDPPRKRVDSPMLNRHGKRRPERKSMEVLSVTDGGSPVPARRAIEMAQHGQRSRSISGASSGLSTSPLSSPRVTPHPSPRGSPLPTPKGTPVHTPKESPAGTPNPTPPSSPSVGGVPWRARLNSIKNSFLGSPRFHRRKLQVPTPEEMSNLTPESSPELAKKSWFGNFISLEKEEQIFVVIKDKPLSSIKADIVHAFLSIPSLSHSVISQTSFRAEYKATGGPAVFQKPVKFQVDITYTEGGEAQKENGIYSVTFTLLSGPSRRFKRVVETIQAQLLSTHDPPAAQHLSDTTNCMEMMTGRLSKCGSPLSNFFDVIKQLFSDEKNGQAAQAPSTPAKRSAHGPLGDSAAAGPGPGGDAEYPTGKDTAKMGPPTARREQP
The following applies: at 1 µM.

The target in assay [9] is T2, Serine/threonine-protein kinase BRSK2 (Homo sapiens). The following applies: at 10 µM.
In assay [10] the target is T3, Cyclin-dependent kinase 1/cyclin B1 (Homo sapiens) (UniProt P06493+P14635). The following applies: at 1 µM.
The target in assay [11] is T4, Cyclin-dependent kinase 2/cyclin E (Homo sapiens) (UniProt P24864+P24941+O96020). The following applies: at 1 µM.
The target in assay [12] is T4, Cyclin-dependent kinase 2/cyclin E (Homo sapiens). The settings on record: at 10 µM.
Assay [13] concerns the target Tyrosine-protein kinase receptor UFO (Homo sapiens) (UniProt P30530). The settings on record: at 10 µM.
The target in assay [14] is Tyrosine-protein kinase BTK (Homo sapiens) (UniProt Q06187). The settings on record: at 1 µM.
Assay [15] has the same target. The settings on record: at 10 µM.
Assay [16] addresses T5, Serine/threonine-protein kinase BRSK1 (Homo sapiens) (UniProt Q8TDC3).
T5 sequence (whole entry): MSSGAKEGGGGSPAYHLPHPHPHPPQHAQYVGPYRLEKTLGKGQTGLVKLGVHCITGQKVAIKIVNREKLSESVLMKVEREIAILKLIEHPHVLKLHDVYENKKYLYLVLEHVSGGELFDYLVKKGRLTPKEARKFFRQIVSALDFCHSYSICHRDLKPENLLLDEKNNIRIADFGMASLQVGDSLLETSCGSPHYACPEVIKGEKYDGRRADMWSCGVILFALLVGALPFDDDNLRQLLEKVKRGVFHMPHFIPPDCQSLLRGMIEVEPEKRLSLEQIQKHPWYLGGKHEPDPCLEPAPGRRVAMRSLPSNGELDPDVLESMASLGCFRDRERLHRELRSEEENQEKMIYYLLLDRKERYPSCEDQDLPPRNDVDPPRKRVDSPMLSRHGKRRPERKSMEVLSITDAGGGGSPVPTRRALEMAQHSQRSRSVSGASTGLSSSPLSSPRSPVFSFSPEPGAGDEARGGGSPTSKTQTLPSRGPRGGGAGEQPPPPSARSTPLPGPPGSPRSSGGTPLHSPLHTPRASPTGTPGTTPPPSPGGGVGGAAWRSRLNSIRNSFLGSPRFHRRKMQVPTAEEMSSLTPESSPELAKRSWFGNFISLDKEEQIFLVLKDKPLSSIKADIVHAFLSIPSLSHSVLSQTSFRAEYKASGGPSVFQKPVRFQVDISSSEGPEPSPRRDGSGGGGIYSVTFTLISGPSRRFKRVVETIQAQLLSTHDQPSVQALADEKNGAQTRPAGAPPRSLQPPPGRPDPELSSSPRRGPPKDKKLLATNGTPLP
The following applies: at 1 µM.

Assay [17] addresses T5, Serine/threonine-protein kinase BRSK1 (Homo sapiens). The settings on record: at 10 µM.
The target of assay [18] is T3, Cyclin-dependent kinase 1/cyclin B1 (Homo sapiens). The following applies: at 10 µM.
For assay [19], the target named is T6, Cyclin-dependent kinase 2/cyclin A (Homo sapiens) (UniProt P24941+P20248+P78396). The following applies: at 1 µM.
Assay [20] addresses T6, Cyclin-dependent kinase 2/cyclin A (Homo sapiens). The following applies: at 10 µM.

T3 sequence (P06493 whole entry, looked up): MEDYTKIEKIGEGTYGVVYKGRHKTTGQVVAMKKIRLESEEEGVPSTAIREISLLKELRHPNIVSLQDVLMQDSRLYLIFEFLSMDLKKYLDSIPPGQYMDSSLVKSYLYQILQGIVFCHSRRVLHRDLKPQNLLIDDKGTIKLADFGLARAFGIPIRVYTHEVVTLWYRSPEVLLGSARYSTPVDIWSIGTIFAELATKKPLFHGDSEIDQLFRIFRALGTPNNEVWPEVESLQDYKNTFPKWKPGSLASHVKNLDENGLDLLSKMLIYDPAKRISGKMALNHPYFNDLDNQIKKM
T3 sequence (P14635 whole entry, looked up): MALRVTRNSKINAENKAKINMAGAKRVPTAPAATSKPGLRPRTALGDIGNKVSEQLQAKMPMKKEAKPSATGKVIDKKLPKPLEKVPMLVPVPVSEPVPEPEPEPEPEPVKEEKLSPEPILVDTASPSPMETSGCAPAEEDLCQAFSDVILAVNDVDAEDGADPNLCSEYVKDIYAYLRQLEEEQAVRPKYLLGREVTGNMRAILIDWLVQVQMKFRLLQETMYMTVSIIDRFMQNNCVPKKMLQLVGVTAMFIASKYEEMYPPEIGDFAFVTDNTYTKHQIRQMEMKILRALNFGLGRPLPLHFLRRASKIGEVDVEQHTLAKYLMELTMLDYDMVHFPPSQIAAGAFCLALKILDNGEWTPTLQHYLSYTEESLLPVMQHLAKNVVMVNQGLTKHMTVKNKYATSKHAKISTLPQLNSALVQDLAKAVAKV
Sequence of Tyrosine-protein kinase BTK (Homo sapiens) (Q06187 whole entry): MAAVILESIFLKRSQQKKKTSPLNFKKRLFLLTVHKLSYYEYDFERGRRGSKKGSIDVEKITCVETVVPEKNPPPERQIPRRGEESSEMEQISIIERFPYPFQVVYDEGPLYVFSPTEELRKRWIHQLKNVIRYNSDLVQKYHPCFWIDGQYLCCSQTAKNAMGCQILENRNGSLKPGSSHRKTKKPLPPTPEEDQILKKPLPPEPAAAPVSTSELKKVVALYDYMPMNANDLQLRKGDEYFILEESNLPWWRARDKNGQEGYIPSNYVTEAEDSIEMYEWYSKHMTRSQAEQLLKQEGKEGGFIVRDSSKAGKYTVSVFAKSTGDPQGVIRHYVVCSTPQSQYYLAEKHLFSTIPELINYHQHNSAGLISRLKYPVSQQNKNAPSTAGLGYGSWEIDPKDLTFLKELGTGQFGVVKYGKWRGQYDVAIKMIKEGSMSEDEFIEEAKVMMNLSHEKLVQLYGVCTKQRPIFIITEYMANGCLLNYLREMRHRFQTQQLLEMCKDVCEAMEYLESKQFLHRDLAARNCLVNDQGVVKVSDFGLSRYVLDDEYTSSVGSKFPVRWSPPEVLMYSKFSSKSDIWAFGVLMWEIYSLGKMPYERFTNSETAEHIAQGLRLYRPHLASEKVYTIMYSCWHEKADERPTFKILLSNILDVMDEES
Sequence of Protein-tyrosine kinase 6 (Homo sapiens) (Q13882 whole entry, looked up): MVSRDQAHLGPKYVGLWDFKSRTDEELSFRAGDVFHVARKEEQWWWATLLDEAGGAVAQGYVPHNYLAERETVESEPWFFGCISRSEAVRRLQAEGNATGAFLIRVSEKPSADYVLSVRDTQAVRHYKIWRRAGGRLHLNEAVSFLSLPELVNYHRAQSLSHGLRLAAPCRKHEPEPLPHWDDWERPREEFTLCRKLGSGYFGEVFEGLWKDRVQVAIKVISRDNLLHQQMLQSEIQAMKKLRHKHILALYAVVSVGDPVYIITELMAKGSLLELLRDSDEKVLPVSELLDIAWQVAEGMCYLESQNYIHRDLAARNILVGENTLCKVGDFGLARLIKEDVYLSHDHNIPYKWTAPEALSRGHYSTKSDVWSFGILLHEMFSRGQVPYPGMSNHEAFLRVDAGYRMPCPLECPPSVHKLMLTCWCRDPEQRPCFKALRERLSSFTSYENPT
Sequence of Tyrosine-protein kinase receptor UFO (Homo sapiens) (P30530 whole entry): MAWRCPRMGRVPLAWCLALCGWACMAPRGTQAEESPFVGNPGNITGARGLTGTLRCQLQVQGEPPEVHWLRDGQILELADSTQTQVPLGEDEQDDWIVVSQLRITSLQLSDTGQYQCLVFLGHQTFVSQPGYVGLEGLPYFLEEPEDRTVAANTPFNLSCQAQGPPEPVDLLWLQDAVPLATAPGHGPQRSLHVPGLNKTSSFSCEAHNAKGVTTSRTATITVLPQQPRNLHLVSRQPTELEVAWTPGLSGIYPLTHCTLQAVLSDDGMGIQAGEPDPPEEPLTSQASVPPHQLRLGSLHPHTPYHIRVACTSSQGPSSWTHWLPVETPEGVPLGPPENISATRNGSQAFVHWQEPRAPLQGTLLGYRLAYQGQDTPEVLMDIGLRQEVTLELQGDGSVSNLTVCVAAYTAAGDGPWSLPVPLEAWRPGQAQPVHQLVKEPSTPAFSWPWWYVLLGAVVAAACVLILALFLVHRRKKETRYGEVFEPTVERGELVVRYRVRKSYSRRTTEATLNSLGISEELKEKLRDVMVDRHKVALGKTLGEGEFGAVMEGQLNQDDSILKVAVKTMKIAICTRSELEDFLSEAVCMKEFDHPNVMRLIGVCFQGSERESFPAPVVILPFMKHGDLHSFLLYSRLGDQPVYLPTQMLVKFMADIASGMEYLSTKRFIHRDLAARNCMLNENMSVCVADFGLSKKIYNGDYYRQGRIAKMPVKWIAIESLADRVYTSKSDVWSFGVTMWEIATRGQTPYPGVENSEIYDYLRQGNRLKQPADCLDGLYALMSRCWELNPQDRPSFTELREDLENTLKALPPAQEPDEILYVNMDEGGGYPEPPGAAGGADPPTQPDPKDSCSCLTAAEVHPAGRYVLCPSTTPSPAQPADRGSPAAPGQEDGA
Sequence of Tyrosine-protein kinase Blk (Homo sapiens) (P51451 2-505 limits assumed): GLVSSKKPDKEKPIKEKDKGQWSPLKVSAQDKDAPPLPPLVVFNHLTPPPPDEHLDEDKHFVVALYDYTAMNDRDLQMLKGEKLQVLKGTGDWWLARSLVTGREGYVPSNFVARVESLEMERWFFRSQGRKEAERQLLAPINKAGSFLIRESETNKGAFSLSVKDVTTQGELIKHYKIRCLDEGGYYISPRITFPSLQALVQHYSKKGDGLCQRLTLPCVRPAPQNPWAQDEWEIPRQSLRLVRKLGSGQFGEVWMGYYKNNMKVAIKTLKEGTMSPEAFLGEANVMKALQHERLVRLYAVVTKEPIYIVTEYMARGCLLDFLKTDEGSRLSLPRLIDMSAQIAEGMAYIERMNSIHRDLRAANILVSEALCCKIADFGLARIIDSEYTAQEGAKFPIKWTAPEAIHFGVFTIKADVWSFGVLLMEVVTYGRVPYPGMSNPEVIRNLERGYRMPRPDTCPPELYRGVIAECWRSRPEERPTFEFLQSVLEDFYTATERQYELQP

Turning to `CC(C)(C)c1cc(C=C(C#N)C#N)cc(Br)c1O`, the residual activity is 115% in [1]; 99% in assay [2]; 108% in [3]; 109% in [4]; 110% in [5]; 99% in assay [6]. Also, the residual activity in [7] was found to be 36%; in [8], 112%; in assay [9], 63%; in assay [10] it was 107%; in [11] it was 108%; in assay [12], 98%.
On to `O=[N+]([O-])/C=C/c1ccc2c(c1)OCO2`, for which the residual activity in assay [1] came out at 102%; in assay [2], 77%; in assay [3], 69%; in assay [13], 81%; in assay [4], 113%; in assay [5], 105%. Also, the residual activity in [14] was found to be 96%; in assay [15], 102%; in assay [6], 120%; in assay [7], 96%; in assay [16], 92%; in assay [17], 104%. Besides, the residual activity in [8] was determined as 113%; in assay [9] it was 117%; in assay [10], 100%; in [18] it was 113%; in assay [19], 130%; in [20] it was 93%. Moreover, the residual activity in assay [11] is 98%; in assay [12], 96%.
As for `C[S+]([O-])c1ccc(-c2nc(-c3ccc(F)cc3)c(-c3ccncc3)[nH]2)cc1` (centres undefined), the residual activity was found to be 115% in [1]; 108% in assay [2]; 122% in assay [3]; 119% in assay [13]; 59% in [4]; 7% in assay [5]. Further, the residual activity was found to be 94% in [14]; 101% in assay [6]; 55% in assay [7]; 104% in assay [16]; 91% in assay [17]; 102% in assay [8]. In addition, the residual activity amounted to 90% in [9]; 107% in assay [10]; 89% in assay [18]; 101% in assay [19]; 104% in [20]; 105% in assay [11]. Besides, the residual activity in [12] worked out at 104%.
With `COc1cc(OC)c(/C=C2\C(=O)Nc3ccccc32)c(OC)c1`, the residual activity stood at 83% in assay [1]; 87% in assay [2]; 98% in assay [3]; 71% in assay [13]; 104% in [4]; 96% in assay [5]. The residual activity in assay [14] turned out to be 93%; in assay [15], 88%; in assay [6] it was 92%; in assay [7], 81%; in [16], 91%; in assay [17], 84%. Moreover, the residual activity in assay [9] was determined as 91%; in assay [19], 81%; in assay [20], 76%; in assay [11], 96%; in assay [12], 95%.
Take `COc1ccc2c(c[n+](C)c3c4cc5c(cc4ccc23)OCO5)c1OC`: the residual activity in assay [2] was found to be 90%; in assay [3] it was 93%; in assay [13], 44%; in assay [4], 110%; in assay [14], 93%; in assay [7] it was 90%. Moreover, the residual activity in [16] stood at 47%; in [17], 48%; in [9], 67%; in assay [19] it was 137%; in assay [12] it was 93%.
For `CC(C)[C@H](CO)Nc1nc(Nc2cccc(Cl)c2)c2ncn(C(C)C)c2n1`, the residual activity in [1] worked out at 96%; in [2] it was 78%; in assay [3], 90%; in [13], 31%; in [5] it was 92%; in [14], 56%. Further, the residual activity in assay [15] was 17%; in [6], 38%; in assay [7], 2%; in assay [16], 95%; in assay [17], 87%; in assay [8] it was 122%. Also, the residual activity in assay [10] is 18%; in [18], 1%; in assay [19] it was 3%; in assay [20], 0%; in assay [11], 2%; in [12], -1%.
For the molecule `O=C1NC(=O)c2c1c1c3ccccc3n3c1c1c2c2ccccc2n1C1CCC3O1`, the residual activity is 91% in assay [3]; 87% in assay [13]; 22% in assay [14]; 27% in assay [15]; 98% in assay [16]; 95% in [17]. The residual activity worked out at 53% in assay [8]; 52% in assay [9]; 78% in assay [10]; 48% in assay [18]; 67% in assay [19]; 60% in [20]. The residual activity in assay [11] stood at 66%; in [12] it was 61%.
For `CCn1cnc2c(Nc3cccc(Cl)c3)nc(N[C@@H]3CCCC[C@@H]3N)nc21`, the residual activity was 22% in assay [1]; 3% in [2]; 78% in [3]; 21% in assay [13]; 94% in assay [4]; 34% in assay [5]. For the same molecule, the residual activity is 71% in [14]; 9% in assay [15]; 14% in assay [6]; 2% in assay [7]; 91% in [16]; 50% in [17]. Further, the residual activity in assay [10] was 19%; in assay [18], 4%; in [19], 8%; in assay [20] it was 0%; in [11] it was 4%; in assay [12], -1%.
